# Source: PubChem BioAssay
# tim23-1 inh: growth inhibitors of tim23-1 mutant yeast; S. cerevisiae tim23-1 growth, BacTiter-Glo luminescence, 24 h; inhibition, % at 20 µM; 330,000 compounds, 1.3% hits; AID 463212;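 active means growth inhibition of the mutant yeast at or above 50%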;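 further: temperature-sensitive mutant grown at 25 °C; plate controls were DMSO-treated mutant yeast for no effect and medium wells lacking yeast for full effect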
# TIM10 inh: growth inhibitors of TIM10 yeast strain. S. cerevisiae TIM10 strain growth, BacTiter-Glo luminescence, 24 h. inhibition, % at 10 µM. 330,000 compounds, 1.4% hits. AID 463195;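 active means inhibition of 40% or more at the single tested concentration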;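 further: wild-type TIM10 isogenic control strain grown at permissive 25 °C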
# tim10-1 inh: inhibits growth of tim10-1 mutant yeast; S. cerevisiae tim10-1 ts strain growth, BacTiter-Glo, 24 h; inhibition, % at 20 µM; 330,000 compounds, 2.2% hits;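 active means inhibition of at least 40%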;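 further: mutant grown at 25 °C; 0% = DMSO wells with yeast and 100% = wells holding no yeast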
# NLRP3 yeast inh: NALP3 inhibition in yeast | AID 2825 | 330,000 compounds, 0.39% hits | inhibition, % at 10 µM | Yeast reconstituted NLRP3/ASC/caspase-1, beta-gal luminescence, 24 h;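 active means inhibition of 50% or more; inactive means inhibition below 50%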;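 further: plate controls were induced DMSO wells for no effect and uninduced yeast grown without galactose for full effect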
# PfHsp90 yeast 2: inhibits growth of yeast expressing Plasmodium falciparum Hsp90; S. cerevisiae expressing PfHsp90, BacTiter-Glo ATP, 48 h; yeast lacking PDR1 and PDR3 efflux regulators; inhibition, % at 9.4 µM; 310,000 compounds, 0.32% hits;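 active means every replicate shows inhibition above about 80%, whatever the replicate mean, limit read from the data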;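 further: 0% = DMSO neutral controls and 100% = 20 µM radicicol positive controls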
# SKKanGAS inh: blocks kanamycin growth of S. pyogenes SKKanGAS strain; BacTiter-Glo, 6 h; inhibition, % at 7.5 µM; 300,000 compounds, 1.3% hits;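 active means mean replicate score, as percent of positive control median, at least 50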;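 further: strain carries kanamycin resistance gene driven by streptokinase promoter and grows in 40 µg/ml kanamycin; loss of luminescence reflects streptokinase promoter inhibition or plain growth inhibition; 0% = median of DMSO wells and 100% = positive control at its reference dose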
# NALP3 confirm: NALP3 inhibition confirmation in yeast. shares compounds with NLRP3 yeast inh. 1,300 compounds, 81% hits. yeast expressing human NALP3, luminescence. inhibition, % at 10 µM; in the data active means inhibition above about 48%
# Casp1-ASC yeast: caspase-1-ASC yeast counter-screen hit; shares compounds with NLRP3 yeast inh; yeast expressing Caspase-1-ASC, luminescence counter screen; inhibition, % at 10 µM; 1,000 compounds, 66% hits
# NALP3 yeast rt: yeast NALP3 inhibition, confirmed on retest | shares compounds with NLRP3 yeast inh | yeast expressing human NALP3, luminescence read-out | inhibition, % at 10 µM | 1,000 compounds, 53% hits
# tim10-1 conf: tim10-1 yeast growth inhibition, confirmed; S. cerevisiae tim10-1 ts strain growth, BacTiter-Glo, 24 h; 7,400 compounds, 56% hits; AID 463213; inhibition, % at 20 µM; shares compounds with tim10-1 inh;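 active means inhibition of yeast growth at or above a set limit in either of two repeat tests at 20 µM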;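 further: tim10-1 mutant grown at permissive 25 °C to find synthetic lethal compounds; 0% = DMSO yeast wells and 100% = medium wells without yeast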
# TIM10 conf: TIM10 yeast growth inhibition, confirmed | shares compounds with TIM10 inh | S. cerevisiae tim10 strain growth, BacTiter-Glo luminescence, 24 h | inhibition, % at 10 µM | 4,600 compounds, 63% hits | AID 463215;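 active means inhibition of yeast growth at or above a set limit in either of two replicates at 10 µM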;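 further: this counterscreen used the strain with wild-type TIM10; 0% = yeast with DMSO and 100% = medium wells lacking yeast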
# tim23-1 confirm: tim23-1 yeast growth inhibition, confirmed | shares compounds with tim23-1 inh | S. cerevisiae tim23-1 growth, BacTiter-Glo luminescence, 24 h | inhibition, % at 20 µM | 4,400 compounds, 83% hits | AID 463218;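 active means inhibition above about 39% in either of two replicate wells at 20 µM, limit read from the data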;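 further: temperature-sensitive tim23-1 mutant grown at 25 °C; 0% = DMSO wells with yeast and 100% = medium wells without yeast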
# An asterisk follows results filed as active; x = no result shown. This is a sample that favours compounds with a hit; in the whole collection about 4.6% have one here. Unless noted, no stated cut-off is given here; in the data, active means inhibition above about 50%; inactive means the rest.
SMILES,tim23-1 inh,TIM10 inh,tim10-1 inh,NLRP3 yeast inh,PfHsp90 yeast 2,SKKanGAS inh,NALP3 confirm,Casp1-ASC yeast,NALP3 yeast rt,tim23-1 confirm,others
COc1ccc(/C=C2\CCC(C3CCCC3)C2=O)cc1Cn1cccn1 (configuration not stated),31,18,26,27,19,2,x,x,x,x,
CCCCCC(=O)Nc1ccc(Cl)cn1,7,-8,-8,8,-3,5,x,x,x,x,
COc1ccc2nc(N3C(=O)C(O)=C(C(=O)c4ccco4)C3c3ccc(C)o3)sc2c1 (configuration not stated),21,-8,7,32,x,x,x,x,x,x,
Cc1nn(-c2ccc(Cl)cc2Cl)c(=O)c2ccccc12,8,-3,20,37,-3,-2,x,x,x,x,
CCNC(=O)N(C)C[C@H]1N[C@@](Cc2ccccc2)(C(=O)OC)[C@H]2C(=O)N(C)C(=O)[C@@H]12,-6,-13,-5,13,0,x,x,x,x,x,
COc1cc(NC(=O)c2cc3ccccc3cc2OC)ccc1NC(=O)c1cccs1,6,5,5,14,2,34,x,x,x,x,
CCOC(=O)C1CCN(C(=O)c2ccc(OC)cc2OC)CC1,-2,-3,-8,4,10,-6,x,x,x,x,
CC(C)(C)n1cnc2cc(NC(=O)c3cccs3)ccc21,53*,61*,25,57*,23,13,74*,60*,45,71*,TIM10 conf=55*
COc1ccc([N+](=O)[O-])cc1NC(=O)Cc1ccccc1Cl,-1,0,16,7,-18,4,x,x,x,x,
COc1ccc2c(=O)c(-c3ccccc3)c(C)oc2c1,16,-7,-11,30,x,-10,x,x,x,x,
CC(C)(C)c1csc(NC(=O)c2ccccc2O)n1,89*,67*,84*,55*,-28,16,55*,59*,49,92*,tim10-1 conf=84*;TIM10 conf=72*
COc1ccc(/C=C/C(=O)Nc2ccc3c(c2)CCC3)cc1OC,54*,21,-36,59*,-4,-12,26,x,x,55*,
O=C(NC(=S)Nc1ccccc1Cl)c1ccco1,24,-1,14,-11,-52,-9,x,x,x,x,
O=C(Nc1cc(S(=O)(=O)N2CCOCC2)ccc1Cl)C1CCC1,4,8,5,5,-6,-11,x,x,x,x,
C=CCSc1n[nH]c(-c2ccc(OCCC)cc2)n1,66*,46*,21,57*,x,-16,73*,56*,48,38*,TIM10 conf=41*
Cc1cc(C(=O)CCl)c(C)n1CCc1ccccc1,66*,37,36,-116,x,-2,25,x,x,16,
Cc1ccc(S(=O)(=O)N(Cc2ccccc2)c2ccccc2C(=O)Nc2ccccc2C(=O)NCc2ccco2)cc1,32,11,26,0,-7,10,x,x,x,x,
c1ccc(-c2ccc(-c3nc(-c4ccccn4)no3)cc2)cc1,54*,29,46*,53*,27,18,50*,47,37,74*,tim10-1 conf=49*
C[C@@]12C(=O)Nc3ccc(Cl)cc3C(=O)N1[C@H]1c3ccccc3OC[C@@H]1[C@@H]2c1ccccc1,61*,0,23,79*,107*,x,91*,70*,66*,57*,
CC1CC1C(=O)Nc1ccc(-c2ccccc2)cc1 (configuration not stated),43,43*,35,51*,0,13,64*,x,x,x,TIM10 conf=36*
Cc1nn(CC(=O)N2CCN(c3ccccc3)CC2)c(=O)c2cccn12,-5,1,-1,6,1,-4,x,x,x,x,
Cc1cccc(/C=C/c2onc(C)c2[N+](=O)[O-])n1,84*,68*,64*,89*,x,-5,63*,96*,77*,71*,tim10-1 conf=61*;TIM10 conf=78*
O=C(CSc1ccccc1)N1CCN(C(=O)c2ccco2)CC1,9,10,9,5,26,4,x,x,x,x,
COc1ccccc1C(C[N+](=O)[O-])c1c(N)n(C)c(=O)n(C)c1=O (configuration not stated),82*,55*,57*,77*,x,-5,51*,75*,49,84*,tim10-1 conf=61*;TIM10 conf=64*
CC1C/C(=C/c2ccco2)C(=O)/C(=C/c2ccco2)C1 (configuration not stated),54*,34,54*,3,x,-1,x,x,x,43*,tim10-1 conf=32*
SMILES,tim23-1 inh,TIM10 inh,tim10-1 inh,NLRP3 yeast inh,PfHsp90 yeast 2,SKKanGAS inh,NALP3 confirm,Casp1-ASC yeast,NALP3 yeast rt,tim23-1 confirm,others
O=C(Nc1cccc(Cl)c1)c1ccccc1,62*,58*,39,83*,-5,x,93*,91*,83*,76*,TIM10 conf=57*
CCc1cccc(NC(=O)CCCn2nc(C)c3c(C)n(-c4ccccc4)nc3c2=O)c1,19,13,26,-1,0,-2,x,x,x,x,
CON=C1C=C(C)C(=O)C(C)=C1C,x,x,x,x,-15,x,x,x,x,x,
FC(F)(F)Sc1ccc(NC(=S)NCc2ccccc2)cc1,52*,53*,58*,53*,-3,15,24,x,x,53*,tim10-1 conf=70*;TIM10 conf=59*
CCOc1ccc(N/C=C/C(=O)c2ccccc2)c([N+](=O)[O-])c1,57*,70*,38,59*,18,5,-27,x,x,77*,TIM10 conf=-1
Cc1ccc(-c2csc(NC(=O)c3ccc(Br)cc3)c2C(=O)O)cc1,84*,82*,81*,91*,24,26,96*,95*,88*,89*,tim10-1 conf=82*;TIM10 conf=93*
CCOc1ccccc1C(=O)Nc1cc(Cl)ccc1O,85*,59*,62*,52*,37,54*,72*,66*,53*,8,tim10-1 conf=54*;TIM10 conf=52*
CCCC(=O)Nc1sc(C)c(-c2ccc(OC)cc2)c1C#N,1,-2,6,10,-9,5,x,x,x,x,
CCCOc1ccc(C2C(C(=O)c3cc4ccccc4o3)=C(O)C(=O)N2c2cc(C)on2)cc1 (configuration not stated),11,8,30,14,4,-8,x,x,x,x,
COC(=O)c1ccccc1NC1=C/C(=N\S(=O)(=O)c2ccc(C(=O)O)cc2)c2ccccc2C1=O,71*,53*,54*,51*,-6,93*,64*,84*,77*,89*,tim10-1 conf=77*;TIM10 conf=65*
COc1cccc2c1C(=O)c1c(O)c3c(c(O)c1C2=O)C[C@@](O)(C(=O)CO)C[C@@H]3O[C@H]1C[C@H](N)[C@H](O)[C@H](C)O1,52*,-6,11,65*,23,107*,69*,75*,66*,44*,
